High-throughput results (PubChem)
NPC1 prom act: activators of NPC1 promoter; Huh7 NPC1 promoter luciferase reporter, 24 h; Potency, µM (top dose mostly 9.22 µM), for the others: at the top dose activation, usual class: activators; hit rate 2.4% among 320,000; further: % of control where 0% means no effect; nearly all actives have a fitted effect of over 60% in size
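Luminescence read-out of NPC1 promoter-driven luciferase in stably transfected Huh7 cells; compounds delivered in DMSO and left 24 h at 37C, 5% CO2, qHTS titration format.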
Rab9 promoter act: activates the Rab9 promoter | Huh7 Rab9 promoter-luciferase reporter, luminescence, 24 h | Potency, µM (top dose mostly 9.22 µM), inactives show at the top dose activation, negative = inhibition, actives largely listed as activators | hit rate 2.8% among 320,000 | AID 485297; further: % of control where 0% means no effect; nearly all actives have a fitted effect of over 60% in size
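Huh7 reporter line, Rab9 promoter upstream of luciferase. Compound exposure 24 h at 37 °C in reduced-serum medium with 10% FBS. Read-out: luminescence.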
FLuc counter: counter-screen for miR-21 project: firefly luciferase inhibitors or activators; P08659; hit rate 6.9% among 360,000; AID 588342; Potency, µM (series often up to 57.5 µM), for the others: at the highest dose activity change, negative = inhibition, usual class: inhibitors; purified FLuc, Km substrates, luminescence inhibition;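 further: plate controls were vehicle for no effect and reference inhibitor for full effect; nearly all actives have a fitted effect of over 55% in size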
Target sequence (P08659 whole entry, looked up): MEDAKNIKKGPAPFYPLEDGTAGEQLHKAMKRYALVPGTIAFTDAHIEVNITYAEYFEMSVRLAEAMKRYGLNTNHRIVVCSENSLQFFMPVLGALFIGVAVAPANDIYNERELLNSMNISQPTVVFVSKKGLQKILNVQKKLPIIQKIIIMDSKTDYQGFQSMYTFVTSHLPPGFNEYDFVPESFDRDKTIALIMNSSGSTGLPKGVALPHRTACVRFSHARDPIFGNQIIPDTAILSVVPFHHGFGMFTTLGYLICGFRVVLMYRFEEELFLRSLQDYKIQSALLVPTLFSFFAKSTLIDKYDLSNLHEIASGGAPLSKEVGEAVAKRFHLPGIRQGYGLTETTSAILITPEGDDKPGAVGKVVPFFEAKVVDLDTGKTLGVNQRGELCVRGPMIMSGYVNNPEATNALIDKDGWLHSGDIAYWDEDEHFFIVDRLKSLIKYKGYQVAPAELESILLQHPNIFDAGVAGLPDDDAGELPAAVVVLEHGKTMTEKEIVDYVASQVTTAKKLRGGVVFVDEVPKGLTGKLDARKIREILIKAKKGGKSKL
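Biochemical qHTS of compounds, final roughly 60 µM downward over six points, against 10 nM purified firefly luciferase using Km concentrations of substrates (10 uM D-luciferin, 10 uM ATP) in Tris acetate pH 7.5 buffer; luminescence output.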
ELG1 DNA repair: ELG1-dependent DNA repair inhibition | hit rate 2.3% among 330,000 | Potency, µM (top dose mostly 46.1 µM), for the others: at the top dose activity change, negative = inhibition, most hits filed as inhibitors | HEK293T ELG1-luciferase reporter, luminescence, 16 h; DNA damage induced by 5-fluorouridine; further: on the % scale 0 is the no-effect control and ±100 the full control effect; nearly all actives have a fitted effect of over 55% in size
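Cells (2,000 per well) received 5-fluorouridine plus test compound or DMSO and were incubated 16 hr at 37 °C, 5% CO2. Luciferase activity was read by luminescence 30 min after ONE-Glo addition; signal suppression marked inhibition of damage-induced ELG1 function.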
SMN2 splice up: increases expression of the SMN2 splice variant | hit rate 2.8% among 210,000 | HEK293 SMN2-luciferase splicing reporter, luminescence, 30-36 h | Potency, µM (top dose mostly 46.1 µM), without a hit: at the top dose activity change, positive = activation, actives largely listed as activators; further: % of control where 0% means no effect; nearly all actives have a fitted effect of over 55% in size
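HEK293 cells carry an SMN2 minigene-luciferase reporter in which exon 7 inclusion puts luciferase in frame. Cells were seeded at 2000 cells/well, attached for 10-12 hours, then exposed to compounds for 30-36 hours at 37C before ONE-Glo luminescence.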
ELG1 genotoxic: induces genotoxicity in HEK293T cells with luciferase-tagged ELG1; HEK293T ELG1-luciferase reporter, luminescence, 16 h; Potency, µM (series often up to 46 µM), without a hit: at the highest dose activity change, positive = activation, actives largely listed as activators; hit rate 1.3% among 330,000; AID 504466; further: % of control where 0% means no effect; nearly all actives have a fitted effect of over 60% in size
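Genotoxicity was scored as increased ELG1-luciferase reporter signal, measured by ONE-Glo luminescence (30 min, room temperature). Compound or vehicle exposure of the HEK293T reporter cells lasted 16 hr at 37°C.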
Active calls of the source: *; ? = inconclusive; / = not tested or not shown; [ ] = remark or other dose. An excerpt weighted towards active compounds, which were near 9.3% of everything screened. The call rests on the fitted dose curve; in most records, active means well fitted curve in the direction sought with a large enough effect; inconclusive means small, poorly fitted or top-dose-only effect, or another doubt; inactive means no such curve, though single readings can be large; an effect the other way counts as inactive or inconclusive. Potency means the concentration at half of the fitted maximal effect.

SMILES	NPC1 prom act	Rab9 promoter act	FLuc counter	ELG1 DNA repair	SMN2 splice up	ELG1 genotoxic
CCOC(=O)/C(C#N)=C/N=c1ccc(C)cn1C	?	?	17µM*	?	/	?
O=S(=O)(c1ccc(Cl)cc1)N1CCn2c1nc1ccccc12	0%	2%	-4%	-2%	/	-5%
O=C(NC1CCOCC1)C1CCC(=O)N(Cc2ccc(Cl)cc2)C1 (stereo not given)	-5%	1%	-4%	13%	/	1%
Cc1ccc(C2(c3ccccc3)NC(=O)N(CC(=O)NC3CCCCC3)C2=O)cc1C (stereo not given)	-1%	-1%	-2%	-7%	/	-3%
CCC(=O)Nc1cccc(NC(=O)c2ccc(Br)cc2)c1	17%	23%	-17%	?	?	7%
CC(C)(C)c1ccc(OC(=O)c2ccc3nsnc3c2)cc1	1%	-7%	7.6µM*	4%	-37%	3%
COc1cccc(NC(=O)C2CCN(S(=O)(=O)c3ccc4c(c3)N(C(C)=O)CCO4)CC2)c1	-2%	2%	2%	?	/	-6%
C/C(=N\Nc1nccnc1Cl)c1ccc(O)cc1	17%	15%	?	?	/	12%
Cc1ccc(Cn2ccc(NC(=O)c3cc4nc(-c5ccco5)cc(C(F)(F)F)n4n3)n2)cc1	0%	4%	0%	1%	-12%	2%
CC(CC(=O)N1CCN(c2cccc(Cl)c2)CC1)S(=O)(=O)c1ccc2c(c1)NC(=O)CO2 (stereo not given)	-15%	-27%	0%	?	/	-15%
O=C(COc1ccccc1)NC(=S)Nc1ccc2c3c(cccc13)CC2	1%	-2%	?	13%	-3%	7%
O=C1NC(Cc2ccc(O)cc2)c2nc3cc(F)ccc3c(=O)n2-c2cc(Cl)ccc21 (stereo not given)	/	/	/	14%	/	-3%
Nc1n[nH]c(N)c1N=Nc1ccc2c(c1)OCO2	?	?	12µM*	29%	21%	5%
CCN1CCc2c(sc(NC(=O)c3ccc4ccccc4c3)c2C(N)=O)C1	21%	14%	2.4µM*	?	/	8%
Nc1n[nH]c(-c2ccccc2)n1	3%	-3%	1%	27%	-5%	1%
CCCCOc1ccc(CSC(CC(=O)O)C(=O)O)cc1 (stereo not given)	-5%	-5%	-13%	1%	-8%	-2%
O=C(Nc1nc2ccccc2[nH]1)c1ccccc1F	?	-22%	0.19µM*	?	/	?
Cc1ccc(-c2cc(C(=O)Nc3cnn(C(C)C)c3)no2)cc1	13%	9%	?	?	/	-1%
Cc1sc(NC(=S)NC(=O)c2cccs2)nc1-c1ccc(C(C)C)cc1	2%	8%	4%	11%	-1%	0%
Cc1ccccc1CN1C[C@@H]2C[C@@H](c3cnc(N4CCOCC4)s3)N3CCC[C@@]23C1=O	-4%	-32%	-3%	-10%	16µM*	-8%
CCC(=O)c1cc2c(cc1NC(=O)c1ccc(C)cc1)OCCO2	-2%	0%	-1%	0%	?	?
CCOC(=O)c1nn(-c2cc(C(=O)OC)cc(C(=O)OC)c2)cc1O	-2%	-3%	2%	-20%	2%	4%
Cc1c(CC(=O)NCCCC(=O)O)c(=O)oc2cc3oc4c(c3cc12)CCCC4	0%	-3%	21µM*	29%	/	2%
c1ccc(SCc2nc(-c3cccnc3)no2)cc1	2µM*	1.4µM*	11µM*	?	11µM*	3.7µM*
O=C(NCC1COc2ccccc2O1)c1ccc(Cl)cc1 (stereo not given)	3.5µM*	2.5µM*	7.6µM*	?	14µM*	12µM*
SMILES	NPC1 prom act	Rab9 promoter act	FLuc counter	ELG1 DNA repair	SMN2 splice up	ELG1 genotoxic
Cc1ccc(-c2nnc(COC(=O)c3ccco3)o2)cc1	-5%	-2%	13µM*	16%	/	13%
COC(=O)C1C(=O)C2=C(CC1C)NC(C)=C(C(=O)OCCOc1ccccc1)C2c1ccc(C)o1 (stereo not given)	-7%	-3%	-9%	23µM*	-10%	-7%
CN(CC(=O)NC(=O)NCc1ccccc1)CC(=O)Nc1ccc(Cl)c(Cl)c1	-5%	-9%	1%	18µM*	/	-8%
Cc1cc2ncc(-c3ccc(Cl)cc3)c(N)n2n1	?	4µM*	9.5µM*	?	13µM*	15µM*
COc1ccc(-n2nc(C(=O)NCC(=O)N3CCN(c4ccccn4)CC3)c3ccccc3c2=O)cc1Cl	22%	?	3µM*	-10%	?	-14%
CC1CCC(NC(=O)CCNC(=O)c2ccc(Br)cc2)CC1 (stereo not given)	4.5µM*	2.5µM*	?	?	/	?
Cc1cc(C)cc(C(=O)Nc2nnc(SCC(=O)NCC3CCCO3)s2)c1 (stereo not given)	1%	4%	?	8%	/	4%
COC(=O)c1ccc(CSC2=NCCS2)cc1	?	?	?	?	18µM*	?
COc1cc(C(=O)Nc2ccccc2N2CCCCC2)cc(OC)c1OC	-7%	2%	-1%	21µM*	/	-3%
CCCN(CCC)C(=O)c1oc2ccccc2c1NC(=O)Cc1cccc(OC)c1	0%	0%	0%	1%	/	-6%
O=C(c1cccnc1)N1CCN(Cc2ccc3c(c2)OCO3)CC1	0%	0%	6%	7%	23%	-7%
Cc1nn(C)c(C)c1NC(=O)CCCSc1nc(-c2ccco2)cc(C(F)(F)F)n1	-5%	-8%	-1%	26µM*	-43%	-9%
COc1ccc(/C=C2\CCc3ccccc3C2=O)cc1Cn1cccn1	1%	2%	5.4µM*	-3%	-12%	?
COc1ccc2c(c1)[C@H]1[C@H](CO2)[C@H](c2ccccc2)[C@]2(C)C(=O)N(Cc3ccc(C)cc3)CC(=O)N12	/	/	/	18µM*	/	-10%
COC(=O)c1ccc(NC(=O)NC2CCCCC2)cc1	?	16%	?	?	13µM*	17%
COc1ccc(OCC(=O)OC(C)CN2CCOCC2)cc1 (stereo not given)	-2%	-3%	2%	5%	2.8µM*	2%
NC(=O)CSc1nnc(NC(=O)c2ccc(S(=O)(=O)N3CCCCC3)cc2)s1	-4%	0%	-14%	-1%	/	-2%
Cc1ccccc1OCCC(=O)OCC(=O)NC1CCCCC1	0%	-13%	-1%	0%	/	-6%
COc1ccc(-c2cc3c(nn2)-c2ccccc2C3=O)cc1	?	0.1µM*	0.17µM*	?	1.1µM*	-8%
CCOC(=O)N1CCN(S(=O)(=O)c2ccc(C)cc2)C1c1ccc(OC)cc1 (stereo not given)	-2%	7%	1%	?	-19%	-1%
